{"source": "PubChem BioAssay (Tox21)", "note": "Records with an inconclusive call do not appear. A number with no mark means an inactive call. Calls follow the shape of the dose curve; as a rule, active = well fitted activation curve with a large enough effect in the repeat runs; inconclusive = weak or mixed curves; inactive = flat fitted curve, though single readings scatter. % is scaled to controls: 0 for no effect and ±100 for the full control effect."}
{"assay": "A CellTox Green Cytotoxicity Assay to monitor cytotoxicity in HepG2 cells - 8 hour (AID 1224890); also: nearly all actives have a fitted effect of over 45% in size", "conditions": "CellTox Green fluorescence; series mostly up to 76.8 µM; cytotoxicity increase: at the top concentration", "text": "National Center for Advancing Translational Sciences [NCATS]\nNIH Chemical Genomics Center [NCGC]\nU.S. Environmental Protection Agency [EPA]\nNational Institutes of Environmental Health Sciences [NIEHS]\nNational Toxicology Program [NTP]\nCell-based models are critical for drug discovery. Determining the natural cytotoxic effects resulting from test compounds is an essential research activity. A CellTox Green Cytotoxicity Assay to monitor cytotoxicity in real time of continues cell culture during 40 hours of the compound treatment was used to screen Tox21 10K library compounds in HepG2 cells. CellTox Green Cytotoxicity Assay is a nonlytic, homogeneous, biofluorescent method to measure cytotoxicity in cell culture after experimental manipulation. The assay system uses a proprietary asymmetric cyanine dye that is excluded from viable cells but preferentially stains the dead cell's DNA. […] Viable cells produce no appreciable increases in fluorescence. Therefore, the fluorescence signal produced by the binding interaction with dead cell DNA is proportional to cytotoxicity.\nThe mixture of HepG2 cell suspension and reagents were dispensed at 600cells/6 ul/well in 1536-well tissue culture treated black solid bottom plates using a Multidrop dispenser. After the assay plates were incubated at a 37 C/5% CO2 incubator for 5 hours, 23 nL of compounds dissolved in DMSO, positive and negative controls was transferred to the assay plate by a pintool work station. The plates were incubated at 37 C for 40 hours. The fluorescence intensity were measured at 0h, 8h, 16h, 24h, 32h and 40h time points using ViewLux plate reader during compound treatment."}
{"smiles": "Clc1cccc(N2CCNCC2)c1", "cytotoxicity increase": "9.16% [at 35.3 µM]"}
{"smiles": "CCN(Cc1ccc(Cl)nc1)/C(=C/[N+](=O)[O-])NC", "cytotoxicity increase": "-10.4% [at 35.3 µM]"}
{"smiles": "CCN(CC)C(=O)[C@@H]1C=C2c3cccc4[nH]cc(c34)C[C@H]2N(C)C1", "cytotoxicity increase": "5.75% [at 200 µM]"}
{"smiles": "O=C1OC(CCN2CCCCC2)OC1(c1ccccc1)c1ccccc1", "note": "(stereo not given)", "cytotoxicity increase": "-5.61% [at 35.3 µM]"}
{"smiles": "CCC1(c2ccccc2)C(=O)NC(=O)NC1=O", "cytotoxicity increase": "3.27%"}
{"smiles": "ClCC(Cl)Cl", "cytotoxicity increase": "0.472%"}
{"smiles": "Nc1c(Br)cc([N+](=O)[O-])cc1[N+](=O)[O-]", "cytotoxicity increase": "-8.03%"}
{"smiles": "N#Cc1ccncc1", "cytotoxicity increase": "-9.05%"}
{"smiles": "CCN(CC)CCOC(=O)C(C)(c1ccccc1)c1ccccc1", "cytotoxicity increase": "22.6% [at 35.3 µM]"}
{"smiles": "Cc1nnc2n1-c1sc(CCC(=O)N3CCOCC3)cc1C(c1ccccc1Cl)=NC2", "cytotoxicity increase": "-5.07% [at 35.3 µM]"}
{"smiles": "CC1=C(C(=O)O)N2C(=O)[C@@H](N)[C@H]2SC1", "cytotoxicity increase": "-7.33% [at 15.8 µM]"}
{"smiles": "CCCSP(=O)(OCC)Oc1ccc(Br)cc1Cl", "note": "(stereo not given)", "cytotoxicity increase": "-0.331% [at 35.3 µM]"}
{"smiles": "O=C(N[C@H]1CN2CCC1CC2)c1cc2ccoc2cn1", "cytotoxicity increase": "0.0606%"}
{"smiles": "O=C(CCN1CC1)OCC(CO)(COC(=O)CCN1CC1)COC(=O)CCN1CC1", "cytotoxicity increase": "-13.2%"}
{"smiles": "CC(=O)CC(c1ccc(Cl)cc1)c1c(O)c2ccccc2oc1=O", "note": "(stereo not given)", "cytotoxicity increase": "0.493%"}
{"smiles": "Cc1ncsc1CCCl", "cytotoxicity increase": "0.973% [at 35.3 µM]"}
{"smiles": "CSc1nc(N=[N+]=[N-])nc(NC(C)C)n1", "cytotoxicity increase": "-0.35%"}
{"smiles": "CC(Cl)(Cl)[N+](=O)[O-]", "cytotoxicity increase": "5.29%"}
{"smiles": "C[C@@H]1CN(C2CCC(C#N)(c3ccc(F)cc3)CC2)CC[C@]1(C(=O)O)c1ccccc1", "note": "(stereo not given in full)", "cytotoxicity increase": "1.5% [at 35.3 µM]"}
{"smiles": "O=NN1CCN(N=O)CC1", "cytotoxicity increase": "5.38%"}
{"smiles": "COc1cccc(C(=O)NN(C(=O)c2cc(C)cc(C)c2)C(C)(C)C)c1C", "cytotoxicity increase": "-7.06%"}
{"smiles": "O=C(O)c1cccc(Cl)c1", "cytotoxicity increase": "-2.48%"}
{"smiles": "N#CCNCC#N", "cytotoxicity increase": "-6.47%"}
{"smiles": "CCOC(=O)C(c1c(O)c2ccccc2oc1=O)c1c(O)c2ccccc2oc1=O", "cytotoxicity increase": "1.96% [at 35.3 µM]"}
{"smiles": "O=[N+]([O-])c1ccc(CBr)cc1", "cytotoxicity increase": "-11.7%"}
{"smiles": "CCCCc1ccc(O)cc1", "cytotoxicity increase": "21.9%"}
{"smiles": "C1CCC(C2CCCCC2)CC1", "cytotoxicity increase": "-5.26%"}
{"smiles": "c1cc2c(c(N3CCNCC3)c1)OCCO2", "cytotoxicity increase": "-30% [at 35.3 µM]"}
{"smiles": "CCOP(=S)(OCC)SCSP(=S)(OCC)OCC", "cytotoxicity increase": "-2.15%"}
{"smiles": "CC1(C)COP(Oc2ccccc2)OC1", "cytotoxicity increase": "-1.89%"}
{"smiles": "CC(=O)[C@H]1CC[C@H]2[C@@H]3CC[C@H]4C[C@H](O)CC[C@]4(C)[C@H]3C(=O)C[C@]12C", "cytotoxicity increase": "0.697% [at 35.3 µM]"}
{"smiles": "CC(C)COP(=O)(OCC(C)C)OCC(C)C", "cytotoxicity increase": "1.71%"}
{"smiles": "COc1ccc2c(c1OC)CN1CCc3cc4c(cc3C1C2)OCO4", "note": "(stereo not given)", "cytotoxicity increase": "14.8% [at 35.3 µM]"}
{"smiles": "CC1(C)CON(Cc2ccccc2Cl)C1=O", "cytotoxicity increase": "-7.4%"}
{"smiles": "CNC(=O)Oc1cccc(C(C)C)c1", "cytotoxicity increase": "-12.8%"}
{"smiles": "COc1cc2c(cc1OC)[C@@]13CCN4CC5=CCO[C@H]6CC(=O)N2[C@H]1[C@H]6[C@H]5C[C@H]43", "cytotoxicity increase": "-1.86%"}
{"smiles": "N#CCBr", "cytotoxicity increase": "-12.4%"}
{"smiles": "CCCCOC(=O)[C@@H](C)Oc1ccc(Oc2ccc(C#N)cc2F)cc1", "cytotoxicity increase": "-13.1%"}
{"smiles": "CCC(C)(C)c1cc(-n2nc3ccccc3n2)c(O)c(C(C)(C)CC)c1", "cytotoxicity increase": "-8.13%"}
{"smiles": "CCOP(=S)(OCC)Oc1nc(Cl)n(C(C)C)n1", "cytotoxicity increase": "-7.21%"}
